IMPase cell inh – membrane-permeable compound that blocks inositol monophosphatase; P97697; CHO-M1 cells, IP1 accumulation, HTRF TR-FRET ratio; inhibition (IP1 accumulation), % at 46.1 µM; 120,000 tested, under 10 active; AID 901; active = well fitted curve in the direction sought with a large enough effect in the signal ratio, not every such curve was filed as active; inconclusive = small, poorly fitted or top-dose-only effect, or a change in a side signal; inactive = no such curve, though single readings can be large or run the other way; the % refers to the signal ratio;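 note: cells stimulated with carbachol in lithium chloride buffer; plate controls were DMSO basal wells for no effect and reference inhibitor wells for full effect; higher means more IMPase inhibition seen as more IP1 and lower FRET ratio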
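In this qHTS, compounds (final up to 46 uM) act on CHO-M1 cells that are then activated through the M1 receptor with carbachol, in pH 7.4 buffer containing 50 mM LiCl, for 30 min. IP1 accumulation is quantified by the IP-One immunoassay.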
HPGD block – blocks human HPGD enzyme activity | AID 894 | 4.3% of 150,000 active | Potency, µM, without a hit: at the top dose activity change, negative = inhibition, most hits filed as inhibitors | purified HPGD, NADH fluorescence kinetic, PGE2 substrate; note: potency is the fitted concentration of half-maximal effect
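20 nM HPGD preincubated 15 min at room temperature with compound in 50 mM Tris-HCl pH 8, 0.01% Tween 20. Started with 1 mM NAD+ and 30 uM prostaglandin E2; NADH fluorescence (360/450 nm) read 5 times over 30-s intervals, last minus first.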
ALDH1A1 inh – ALDH1A1 (human) enzyme inhibition. P00352. Purified ALDH1A1, NADH fluorescence, propionaldehyde substrate. Potency, µM (series often up to 75.3 µM), inactives show top-dose activity, negative = inhibition, usual class: inhibitors. 7.3% of 220,000 active. AID 1030;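 note: potency is the fitted concentration of half-maximal effect; plate controls were no enzyme wells and a reference inhibitor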
Target sequence (P00352 whole entry, looked up): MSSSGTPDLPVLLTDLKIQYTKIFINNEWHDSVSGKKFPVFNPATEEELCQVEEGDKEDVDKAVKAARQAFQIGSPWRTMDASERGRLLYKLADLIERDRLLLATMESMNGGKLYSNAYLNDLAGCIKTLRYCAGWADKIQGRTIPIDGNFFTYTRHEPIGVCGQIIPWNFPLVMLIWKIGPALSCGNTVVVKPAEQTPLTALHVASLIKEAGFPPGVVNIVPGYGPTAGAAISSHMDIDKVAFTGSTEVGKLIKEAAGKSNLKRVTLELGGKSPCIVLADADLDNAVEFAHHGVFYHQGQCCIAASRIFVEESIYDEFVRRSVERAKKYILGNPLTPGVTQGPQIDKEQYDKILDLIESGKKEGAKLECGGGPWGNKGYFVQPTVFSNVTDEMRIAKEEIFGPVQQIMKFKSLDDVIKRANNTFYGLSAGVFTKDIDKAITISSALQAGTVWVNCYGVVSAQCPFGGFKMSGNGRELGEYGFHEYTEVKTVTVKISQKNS
Numbers without * were called inactive; ? = inconclusive; / = no result shown; [ ] = remark or other dose. Rows were chosen to be rich in hits. Some 9% of all compounds tested hit in one or more screens of this group. Unless noted, calls come from the whole dose curve; as a rule, active = well fitted inhibition curve with a large enough effect (not every such curve was filed as active); inconclusive = small, poorly fitted or top-dose-only effect, or another doubt; inactive = no such curve, though single readings can be large or run the other way. Unless noted, % is set by controls: 0 for no effect and ±100 for the full control effect.

SMILES | IMPase cell inh | HPGD block | ALDH1A1 inh
COc1ccc(N2C(=O)/C(=C/c3ccc([N+](=O)[O-])cc3)N=C2C)c(OC)c1 | / | / | -12%
O=C(CN1CCCCCC1)Nc1ccc(Br)cc1 | 1 | -6% | 10%
COc1ccc(-c2nsc(SCC(=O)Nc3ccc4c(c3)OCO4)n2)cc1 | / | -17% | 5%
O=C(Nc1ccc(Oc2ccc(NC(=O)C3CCCO3)cc2)cc1)C1CCCO1 (stereo unspecified) | -3 | 1.4µM* | ?
CCCCSc1nc2c(c(=O)[nH]c(=O)n2C)n1CCc1ccccc1 | -3 | -21% | 2.5µM*
Cc1ccccc1-c1nsc(SCC(=O)NCc2ccc3c(c2)OCO3)n1 | -15 | -18% | 22µM*
Cc1ccc(S(=O)(=O)C2(C(=O)Nc3cccc(F)c3)CC2)cc1 | -7 | -1% | 15%
O=[N+]([O-])c1ccccc1S(=O)(=O)NCc1ccco1 | / | / | 0%
COc1ccc(C(=O)NC(=S)Nc2ccc3oc(=O)ccc3c2)cc1OC | / | 2% | 5%
COc1ccccc1OC(=O)CN1C(=O)c2ccccc2C1=O | -5 | -9% | ?
Cc1oc(-c2cc3c(cc2Cl)OCO3)nc1CN1CCCC1c1ccc(F)cc1 (stereo unspecified) | / | / | -8%
CCN(CC)CCCCn1c(-c2ccccc2)nc2c(Nc3ccccc3)nc(C)nc21 | / | -12% | -13%
O=C(O)C(O)C(O)(Cc1ccc(O)cc1)C(=O)O (stereo unspecified) | / | -5% | -2%
COc1ccc(NC(=S)NCc2cccnc2)cc1OC | / | / | 8%
Cc1cc(NC(=O)Nc2ccc(F)cc2)no1 | -1 | -13% | ?
Cc1cc2cc(CNC(=O)c3ccc(S(=O)(=O)N4CCCC4)cc3)ccc2n1C | -13 | -6% | 20µM*
COc1ccc(/C=C2/N=C(SC)NC2=O)cc1OC | / | / | -10%
Cn1cnc([N+](=O)[O-])c1Sc1nnc(-c2cccnc2)n1C | / | 0% | -7%[13.5 µM]
O=C(CN1C(=O)NC2(CCCCCCC2)C1=O)NCc1ccc2c(c1)OCO2 | 6 | 32µM* | -1%
CCOC(=O)c1ccc(NC(=S)N(CCN2CCCCCC2)Cc2cccs2)cc1 | / | / | 4%
CCn1cc(-c2csc(N)n2)c(C)n1 | / | / | 0%
Cc1ccc(NC(=O)c2sc3ccccc3c2Cl)cc1 | 3 | / | /
COc1cc(NC(=O)c2cc(C3CC3)on2)c(OC)cc1Cl | 14 | ? | ?
NCCCC(N)CC(=O)NCC1NC(=O)C(CO)NC(=O)C(N)CNC(=O)C(C2CCN=C(N)N2)NC(=O)/C(=C\NC(N)=O)NC1=O (stereo unspecified) | / | 1% | 1%
COc1ccc(OC)c(-c2c3c([nH]c(=S)c2C#N)CCCC3)c1 | / | / | -9%
SMILES | IMPase cell inh | HPGD block | ALDH1A1 inh
CCOC(=O)/C(=C/C=C1\Sc2cc(OCC)c(OCC)cc2N1CC)C(C)=O | / | / | -7%
COC(=O)c1cccc(Cn2c(Cl)c(/C=N/NC(=O)c3ccccc3Cl)sc2=O)c1 | 0 | -27% | ?
CCC1C(C#N)=C(N)OC2=C1C(=O)CC(C)(C)C2 (stereo unspecified) | -15 | -22% | -11%
CCOc1ccc(N(Cc2cc3ccc(C)cc3[nH]c2=O)C(=O)COC)cc1 | 4 | -13% | 18µM*
O=S(=O)(NC1=NCCC1)c1ccc(F)cc1F | / | / | 4%
O=C1OCC/C1=C\c1ccc2c(c1)OCO2 | / | / | 3%
CCCc1cc(=O)c2c(O)cccc2o1 | / | / | -11%
Fc1ccc(CNc2nc3ccc(Cl)cc3n3nnnc23)cc1 | 1 | / | /
O=S(=O)(NCc1ccco1)c1cnc(Cl)c(Br)c1 | / | -14% | 22µM*
O=C(Nc1ccccc1)C(=O)Nc1ccccn1 | -1 | -1% | -4%
O=c1[nH]c(-[n+]2ccccc2)c(/C=N/NC([S-])=Nc2ccccc2)s1 | / | / | 20µM*
CCOc1cccc(NC(=O)C2CC(=O)N(c3ccc(F)cc3)C2)c1 (stereo unspecified) | / | / | 3%
Cn1nc(-c2ccc(C(=O)O)cc2)c2ccccc2c1=O | -5 | 7.9µM* | 6%
COc1ccc(CNC(=O)[C@H](C)[C@H]2C[C@]2(C)[C@H](NC(=O)OCc2ccccc2)c2ccccc2)cc1OC | / | -10% | 3.5µM*
CC1(C)CC(CCN(Cc2ccccc2)C(=O)c2ccco2)(c2ccccc2)CCO1 (stereo unspecified) | 8 | -12% | 25µM*
COCCNC(=O)c1cc(Br)ccc1Cl | 6 | 22µM* | 3%

From PubChem
